Where “and” joins values, the source holds several entries; their conditions need not be identical. Equal values may be shown once. More than one record can exist for a structure, and the calls need not agree. Calls of active or inactive are those of the source. The calls were made as follows: active = hit-call score of the fitted dose curve at least 0.9, where 1 is the maximum; inactive = score below 0.9.

Read-out in this assay: Interferon-inducible T-cell alpha chemoattractant (ITAC), CXCL11 (gene 6373)
Briefly: BSK_hDFCGF_ITAC: BioMAP Diversity Plus: hDFCGF Assay for Interferon-inducible T-cell alpha chemoattractant (ITAC) Biomarker Activity (AID 2284251). The note with it: primary human foreskin fibroblasts. As for the experimental part:
BSK_hDFCGF is a cell-based, multiplexed-readout assay that uses foreskin fibroblast, a human skin primary cell, with measurements taken at 24 hours after chemical dosing in a 96-well plate.BSK_hDFCGF_ITAC is an assay component measured in the BSK_hDFCGF assay. It measures I-TAC antibody related to regulation of gene expression using ELISA technology.Data from the assay component BSK_hDFCGF_ITAC was analyzed at the endpoint, BSK_hDFCGF_ITAC, in the positive analysis fitting direction relative to DMSO as the negative control and baseline of activity. Using a type of binding reporter, gain or loss-of-signal activity can be used to understand protein changes. To generalize the intended target to other relatable targets, this assay endpoint is annotated to the 'cytokine' intended target family, where the subfamily is 'chemotactic factor'.
The levels of cell surface (or secreted, indicated by the prefix "s") biomarker endpoints were measured by ELISA. Overt cytotoxicity to cells in confluent adherent cultures (all systems other than the BT system) was assessed by measuring total protein levels using sulforhodamine B (SRB) staining in parallel cultures at the time of biomarker measurements, indicated as SRB endpoints. For proliferation assays for adherent cell types, individual cell types are cultured at sub-confluence and relative cell numbers quantified by SRB staining at time points optimized for each system (48 h: 3C and CASM3C systems; 72 h: BT and HDF3CGF systems; 96 h: SAg system). SRB was performed by staining cells with 0.1% SRB after fixation with 10% TCA and reading wells at 560 nm.Viability and proliferation of PBMC (T cells) was quantified by Alamar Blue reduction for the SAg and BT systems. For PBMC viability (referred to as PBMC Cytotoxicity within the assay endpoint names), cells were plated (75,000/well in a 96-well plate) and then chemical samples added for 1 h before addition of activators, SEB and TSST-1 (20 ng/mL final concentration each). Cells were incubated for 90 h. Then, Alamar Blue (20 uL/well) (Invitrogen, Cat DAL1100) was added for 6 h, and the plates were read with a fluorescence microplate reader at 546/580 nm (excitation/emission). For PBMC proliferation, cells were plated and activated as above but incubated for only 16 h prior to addition of Alamar Blue. Plates were read after 6 h.
Take `O=C(O)C(F)(F)C(F)(F)C(F)(F)C(F)(F)C(F)(F)C(F)(F)C(F)(F)C(F)(F)C(F)(F)C(F)(F)C(F)(F)C(F)(F)C(F)(F)F`: the AC50 – broadly, the midpoint of the concentration-response curve, whichever way the signal moves – was 5.22 µM (active) and the result was inactive.

`FC(F)(F)C(F)(F)C(F)(F)C(F)(F)C(F)(F)C(F)(F)C(F)(F)Br`: the outcome was inactive.

Consider `FC(F)(F)C(F)(F)C(F)(F)C(F)(F)CCI`, for which the outcome was inactive.

For the compound `CCCCC(CC)COP(=O)(O)OCC(CC)CCCC` (stereo not given), the AC50 was 29.7 µM (active) and 20 µM (active).

In the case of `C=CC(=O)OCC(F)(F)C(F)(F)C(F)(F)C(F)(F)C(F)(F)C(F)(F)C(F)(F)F`, the outcome was inactive.

On to `O=C(O)C(F)(F)C(F)(F)C(F)(F)C(F)(F)C(F)(F)C(F)(F)C(F)(F)C(F)(F)C(F)(F)C(F)(F)C(F)(F)C(F)(F)F`, for which the outcome was inactive and the concentration at half-maximal activity (AC50) was 3.49 µM (active).

Regarding `C=C(C)C(=O)OCCC(F)(F)C(F)(F)C(F)(F)C(F)(F)C(F)(C(F)(F)F)C(F)(F)F`, the outcome was inactive.

As to `OCC(F)(F)C(F)(F)C(F)(F)C(F)(F)C(F)(F)C(F)F`, the outcome was inactive.

`FC(F)(F)C(F)(F)C(F)(F)C(F)(F)C(F)(F)C(F)(F)C(F)(F)I`: the result was inactive.

With `O=S(=O)(OCC(F)F)C(F)(F)F`, the result was inactive.

`NC(=O)C(F)(F)C(F)(F)C(F)(F)C(F)(F)F`: the result was inactive.

For `FC(F)(F)C(F)(F)C(F)(F)CI`, the AC50 is 0.22 µM (active) and the outcome was inactive.

Consider `O=C(O)C=C(C(F)(F)F)C(F)(F)F`, for which the result was inactive.

With `OCC(F)(F)C(F)(F)C(F)(F)C(F)F`, the outcome was inactive.

Take `CC(C)(C)C(=O)CC(=O)C(F)(F)C(F)(F)C(F)(F)F`: the outcome was inactive.

As to `O=C(CC(=O)C(F)(F)C(F)(F)F)C(F)(F)F`, the outcome was inactive.

In the case of `O=C(Cl)C(F)(F)C(F)(F)C(F)(F)C(F)(F)C(F)(F)C(F)(F)C(F)(F)C(F)(F)F`, the AC50 was 20.4 µM (active) and 48.2 µM (active) and 30 µM (active).

For the compound `CCCCCCOC(=O)c1ccccc1O`, the AC50 is 40.7 µM (active) and 45.2 µM (active).

`O=S(=O)(O)C(F)(F)C(F)(F)C(F)(F)C(F)(F)C(F)(F)C(F)(F)C(F)(F)F`: the result was inactive.

With `OCCCC(F)(F)C(F)(F)C(F)(F)F`, the result was inactive.

On to `FC(F)(F)C(F)(F)C(F)(F)C(F)(F)C(F)(F)C(F)(F)CCS`, for which the result was inactive.

For the compound `FC(F)(F)C(F)(F)C(F)(F)C(F)(F)C(F)(F)C(F)(F)C(F)(F)C(F)(F)F`, the result was inactive.

`OCC(F)(F)C(F)(F)C(F)(F)C(F)(F)C(F)(F)C(F)(F)F`: the outcome was inactive and the AC50 is 49.4 µM (active).

Regarding `CCCCCCCCC(F)(F)C(F)(F)C(F)(F)C(F)(F)C(F)(F)C(F)(F)F`, the result was inactive.

Regarding `FC(F)(F)C(F)(F)C(F)(F)C(F)(F)C(F)(F)CCI`, the AC50 is 30 µM (active) and 40.9 µM (active).

Take `C=C(C)C(=O)OCC(F)(F)C(F)(F)C(F)(F)F`: the result was inactive.

Take `O=C(O)C(F)(F)C(F)(F)OC(F)(F)F`: the result was inactive.

Take `FC(F)(F)C(F)(F)C(F)(F)C(F)(F)C(F)(F)C(F)(F)C(F)(F)C(F)(F)CCS`: the outcome was inactive.

For the compound `FC(F)(I)C(F)(F)C(F)(F)C(F)(F)I`, the AC50 was 29.2 µM (active) and 46.2 µM (active) and 52 µM (active).

As for `O=C(O)C(F)(OC(F)(F)C(F)(OC(F)(F)C(F)(OC(F)(F)C(F)(F)C(F)(F)F)C(F)(F)F)C(F)(F)F)C(F)(F)F` (stereo not given), the result was inactive.

For `C=CC(F)(F)C(F)(F)C(F)(F)C(F)(F)C(F)(F)C(F)(F)C(F)(F)C(F)(F)F`, the outcome was inactive.

As to `N=C(N)C(F)(F)C(F)(F)C(F)(F)C(F)(F)C(F)(F)C(F)(F)C(F)(F)F`, the AC50 was 57.6 µM (active) and 52.7 µM (active).

As to `O=S(=O)(OCCOC(F)(F)F)C(F)(F)F`, the outcome was inactive.

`O=C(O)C(F)(OC(F)(F)C(F)(OC(F)(F)C(F)(F)C(F)(F)F)C(F)(F)F)C(F)(F)F` (stereo not given): the outcome was inactive.

As to `FC(F)(F)C(F)(F)C(F)(F)N(C(F)(F)C(F)(F)C(F)(F)F)C(F)(F)C(F)(F)C(F)(F)F`, the outcome was inactive.

As for `FC1CC(F)(F)C(F)(F)C1(F)F` (stereo not given), the outcome was inactive.

The values are drawn from PubChem BioAssay (EPA / NIEHS).
